Molecules are shown by their SMILES. The campaign covered roughly 330,000 compounds. About 4,100 (1.2%) were called active. Another 2% or so got no clear call; they are omitted. How the source made its calls: active means max response of -50% or lower; inconclusive means between -30% and -50%; inactive means -30% or higher. The list comes from a sample in which actives are over-represented; it also holds similar structures and randomly drawn compounds.
On the % scale 0 is the no-effect control and ±100 the full control effect.

Phosphatidylinositol 5-phosphate 4-kinase type-2 alpha (Homo sapiens), sequence (P48426 whole entry, looked up): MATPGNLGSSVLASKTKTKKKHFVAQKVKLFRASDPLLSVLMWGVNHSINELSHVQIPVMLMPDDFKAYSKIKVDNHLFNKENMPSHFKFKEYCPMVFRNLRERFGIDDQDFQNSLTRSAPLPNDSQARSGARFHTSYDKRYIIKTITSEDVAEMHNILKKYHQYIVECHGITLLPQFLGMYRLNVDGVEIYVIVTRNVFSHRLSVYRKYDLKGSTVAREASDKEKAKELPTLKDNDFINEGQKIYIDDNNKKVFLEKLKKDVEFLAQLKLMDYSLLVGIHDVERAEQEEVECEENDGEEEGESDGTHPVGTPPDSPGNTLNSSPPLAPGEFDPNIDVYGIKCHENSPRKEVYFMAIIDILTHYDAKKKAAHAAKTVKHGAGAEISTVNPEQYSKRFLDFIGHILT

For the assay, the target named is Phosphatidylinositol 5-phosphate 4-kinase type-2 alpha (Homo sapiens) (UniProt P48426). Nature of the assay: qHTS for Inhibitors of phosphatidylinositol 5-phosphate 4-kinase (PI5P4K). Further: value at the top dose of about 77 µM. Conditions: PI5P4Kalpha enzyme, ADP-Glo luminescence, 60 min; hits give low values. In a few lines:
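ADP-Glo luminescence end-point after a 60 min room-temperature kinase reaction. PI5P4Kalpha and substrate in HEPES pH 7.4 buffer with EGTA, 0.1% CHAPS and 5% DMSO; ATP at 5 microM final.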
Turning to `CC(=O)OCC(C)n1c(=O)c2ccccc2n1C(C)=O` (configuration not stated), the max response was -0.324% (inactive).
In the case of `CCOC(=O)C1=CC[C@@H](c2ccccc2)N(S(=O)(=O)c2ccc(C)cc2)[C@H]1c1cccc(OC)c1`, the max response is 4.01% (inactive).
The figure for `COc1cc2ccccc2cc1C(=O)Nc1ccc(N2CCOCC2)cc1` is 5.82% (inactive); for `COc1ccc(C(=O)Nc2ccccc2C(=O)N/N=C/c2ccc(O)c(OC)c2)cc1` it is -50.7% (active).
The figure for `Cc1ccc(S(=O)(=O)NCCSc2ccccc2)cc1[N+](=O)[O-]` is -4.48% (inactive); for `COc1ccc(-c2ccc3[nH]c4c(c3c2)CCN2C[C@H]3[C@H](C)ON(C)[C@H]3C[C@@H]42)cc1` it is 0.74% (inactive).
The figure for `CC(=O)N1CC[n+]2c(-c3ccc([N+](=O)[O-])cc3)csc21` is -61% (active).
With `COc1ccc(N2C(=O)CC(Nc3ccc(F)cc3)C2=O)c([N+](=O)[O-])c1` (configuration not stated), the max response is -6.93% (inactive).
The figure for `CCC(c1nc2ccccc2[nH]1)n1c(=O)c(-c2cccs2)nc2ccccc21` (configuration not stated) is 1.88% (inactive); for `CCOCCC(=O)Nc1ccc2c(c1)c(=O)n(C)n2-c1ccc2ccccc2c1` it is 0.749% (inactive); for `C=CCc1cccc(/C=N/NC(=O)COc2ccc(-n3cnnn3)cc2)c1O` it is -0.249% (inactive).
The figure for `CC(=O)Nc1cccc(-c2ccnc3c2CC(C)(C(=O)NCc2ccccc2)O3)c1` (configuration not stated) is 0.0166% (inactive).
For `COC(=O)c1c(C)c(C)nc(N)c1C#N` the value was 1.33% (inactive); for `CC(C)C1Cc2[nH][nH]c(=O)c2C(c2ccc(Cl)cc2)O1` (configuration not stated), -8.68% (inactive); for `O=C(/C=C/c1c(Cl)cccc1Cl)NCc1ccccc1`, 3.82% (inactive).
In the case of `Cc1cc(Br)cn2c(Cc3ccccc3C(F)(F)F)c(C3CCCCC3)nc12`, the max response is 10.4% (inactive).
The figure for `O=C(OCc1ccccc1)N1CCC2CC1c1ccc(-c3ccc4c(c3)OCO4)cc12` (configuration not stated) is 14.4% (inactive); for `O=C(Cc1c(F)cccc1Cl)Nc1ccc(-n2cnnn2)cc1` it is 4.15% (inactive); for `O=C(NC(=S)Nc1ccc(S(=O)(=O)N2CCOCC2)cc1)c1ccccc1[N+](=O)[O-]` it is -13.4% (inactive).
The figure for `CC1(C(=O)Nc2ccc3c(c2)OCCO3)CSCC(=O)N1CCOc1ccccc1` (configuration not stated) is -1.05% (inactive); for `CC(=O)c1c(C)[nH]c(C(=O)OCC(=O)Nc2sc3c(c2C#N)CCCC3)c1C` it is -6.62% (inactive).
For `Cc1cc(C)n2c(NCc3ccccc3)c(CC(C)C)nc2n1` the value was -0.19% (inactive).
For `CC(=O)c1ccc(-c2cnc3c(NC=O)cc(-c4cccc(NS(C)(=O)=O)c4)cn23)cc1`, the max response was -83.7% (active).
The figure for `COC(=O)C1=C(C(=O)OC)C(c2cc([N+](=O)[O-])ccc2O)c2sc(=O)[nH]c2S1` (configuration not stated) is -81% (active); for `Cc1c(C(=O)N/N=C/c2ccccc2)[nH]c2c([N+](=O)[O-])cccc12` it is -0.171% (inactive); for `COc1ccc(CCNC(=O)CN(c2ccccc2)S(=O)(=O)c2ccccc2)cc1` it is -3.29% (inactive).
For `Cc1cc(O)c(Sc2ccccc2)c(=O)o1` the value was 5.88% (inactive); for `COCOc1cccc(CN2CCC(C)(Oc3ccc(SC)cc3)C2)c1` (configuration not stated), 9.73% (inactive).
Regarding `CCNC(=S)NNC(=O)Cc1ccccc1`, the max response was 5.73% (inactive).
For `O=c1oc2cc(O)ccc2cc1-c1ccc(F)cc1` the value was -58.1% (active); for `O=C(N/N=C/c1ccc([N+](=O)[O-])cc1)c1c[nH]c2ccccc12`, 1.35% (inactive).
For `S=C(NCCc1ccccc1)Nc1ccccc1` the value was -4.55% (inactive); for `COc1ccc(C(NC(=O)C2CCN(CCCc3ccccc3)CC2)c2cccs2)cc1` (configuration not stated), -1.92% (inactive).
For `COc1ccc(S(=O)(=O)N(C)CC(=O)N2CCCC2)cc1Cl` the value was -1.95% (inactive); for `CCOC(=O)[C@H]1Nc2ccc(Cl)cc2[C@@H]2[C@H]1C1CC(c3ccccc31)N2C(=O)OCc1ccccc1` (some centres not stated), 19.9% (inactive).
As for `O=C(Nc1ccc(OCCO)cc1)c1csc([C@H]2C[C@H](O)[C@@H](CO)O2)n1`, the max response was -3.56% (inactive).
The figure for `C=C(C)C(=O)O[C@H]1C/C(C)=C\C(=O)/C=C(\C)[C@H](O)[C@@H]2OC(=O)C(=C)[C@@H]21` is -56.7% (active); for `CC(C)NC(=O)C1(C)CCCCN1Cc1cccc(C(F)(F)F)c1` (configuration not stated) it is 22.3% (inactive); for `Cc1ccccc1Nc1nnc(SCC(=O)c2cc3ccccc3o2)s1` it is -19.3% (inactive).
In the case of `CN1CCN(c2ccc3c(c2)OC[C@H](Cc2ccccc2)NS3(=O)=O)CC1`, the max response was 6.74% (inactive).
On to `C=C1C(=O)[C@]23C[C@H]1CCC2[C@@]1(C)C(C[C@@H]3O)[C@](C)(C(=O)O)CC[C@@H]1O` (some centres not stated), for which the max response is 3.48% (inactive).
For `COc1cc(CN2CC(C)CC(C)C2)cc([N+](=O)[O-])c1O` (configuration not stated) the value was 0.224% (inactive).
For `C[C@H]1CN([C@@H](C)CO)C(=O)c2cc(Br)cnc2O[C@H]1CN(C)S(=O)(=O)c1cccs1` the value was 6.03% (inactive); for `CCN1CCN(CCNC(=O)c2ccc3c(c2)NC(=O)/C(=C\c2cccc(Cl)c2)S3)CC1`, -64.1% (active); for `Cc1ccc(-c2c[n+](=O)c3c(n2[O-])CCC3)cc1`, 3.26% (inactive).
With `Cc1ccnc(-n2sc3ccccc3c2=O)n1`, the max response is -98.6% (active).
The figure for `CCC(C(=O)NC(C)(C)C)n1c(-c2ccccc2)nc2ccccc21` (configuration not stated) is 1.82% (inactive); for `CC(=O)c1cccc(-c2cnc3c(NC=O)cc(-c4ccc(N(C)C)cc4)cn23)c1` it is -17.5% (inactive); for `Cc1sc2nc(CSCC(=O)Nc3c(Cl)cccc3Cl)[nH]c(=O)c2c1C` it is 1.38% (inactive).
Consider `Cc1ccc(C(=O)N2CCCc3ccccc32)c(Cl)c1`, for which the max response was 0.412% (inactive).
The figure for `CSc1nnc(SCc2nc3sc(C(=O)O)c(C)c3c(=O)[nH]2)s1` is -79.5% (active); for `O=[N+]([O-])c1cccc(/C([O-])=C(/C(=S)Nc2ccccc2F)[n+]2ccccc2)c1` it is -1.12% (inactive); for `Cc1ccc(CSCC(=O)N(C)CC(=O)Nc2cccc(F)c2)cc1` it is 4.92% (inactive).
For the compound `CSc1ncnc2c1ncn2CCCNCC(C)c1ccccc1` (configuration not stated), the max response is -2.55% (inactive).
The figure for `CC(=O)N1C[C@@H](CO)[C@@H](N(C)C(=O)c2ccco2)C[C@H]1c1ccccc1` is -3.57% (inactive); for `Cc1cc(C(=O)N/N=C/c2ccc(O)c([N+](=O)[O-])c2)c(C)n1-c1ccc(F)cc1` it is -71% (active); for `CC(C)Nc1nc(NCCOc2ccccc2Cl)c2sccc2n1` it is -24.4% (inactive).
The figure for `CCCCNC(=O)CN1C(=O)NC(Cc2ccccc2)(Cc2ccccc2)C1=O` is 0.277% (inactive).
For `COc1cccc(-c2nc3nc(C)cc(C)n3c2NC2CCCCC2)c1` the value was -7.02% (inactive); for `COc1cccc(NC(=O)CN(C)C(=O)c2cc(Cl)nc3ccccc23)c1`, 0.592% (inactive).
For `COC(=O)[C@]12CCCCC=C1N(Cc1ccc3c(c1)OCO3)C(=O)[C@H](CC(=O)NCc1cccs1)C2`, the max response was 1.05% (inactive).
On to `CCOC(=O)COc1nc(C)cc(C(F)(F)F)c1C#N`, for which the max response is 3.55% (inactive).
The figure for `COC(=O)c1ccc2nc(-c3cccc(Br)c3)c(Cc3ccccc3C(F)(F)F)n2c1` is 4.18% (inactive).
Turning to `O=C(C[C@H]1C[C@@H]2c3cc(NC(=O)C4CCC4)ccc3O[C@@H]2[C@H](CO)O1)NC1CCCCC1`, the max response was -3.63% (inactive).
For `O=C(COC(=O)Cc1ccc(Cl)cc1Cl)NCc1ccco1` the value was 0.392% (inactive); for `CCCc1[nH]nc2c1C(c1ccc(Br)s1)C(C#N)=C(N)O2` (configuration not stated), -24.7% (inactive); for `CC(C)(C)S(=O)N1Cc2cc(C(=O)NCCCN3CCOCC3)nc(-c3cccc(-c4cc5ccccc5o4)c3)c2[C@H]1CCO` (some centres not stated), 0.439% (inactive).
The figure for `CS(=O)(=O)c1ccc2c(c1)SC1=NC(=O)/C(=C/c3ccco3)C(=N)N12` is -79.5% (active); for `CC(=O)c1cc(-c2ccccc2)[nH]c1N1CCCC1` it is -3.68% (inactive); for `CCCCC[C@H](C)N1C[C@@H](COCc2ccccc2)Oc2cc(N3CC[C@@H](N(C)C)C3)ccc2S1(=O)=O` it is 27.1% (inactive).
The figure for `COc1ccc(Br)c(Cn2c(C)c(C(=O)NCc3cccs3)sc2=O)c1` is 0.248% (inactive).
Regarding `O=C1CCCC(O)=C1N=Nc1ccc2ncsc2c1`, the max response was -66.1% (active).
For `CC(C)N=C1CCCC1C(=S)SSC(=S)C1CCCC1=NC(C)C` (configuration not stated) the value was -54.3% (active).
For `O=C(/C=C/[C@H]1O[C@@H](n2ccc(=O)[nH]c2=O)[C@H](O)[C@@H]1O)NCc1ccccn1` the value was 2% (inactive); for `CCOc1cccc(/C=N/N2C(=O)CSC2=S)c1O`, -51.6% (active).
The figure for `O=C(Nc1ccc2ccccc2c1[N+](=O)[O-])c1ccccc1` is -2.74% (inactive).
For the compound `Cc1nn(C)cc1/C=C1\CCC/C(=C\c2cn(C)nc2C)C1=O`, the max response is -2.16% (inactive).
For `COc1ccc(C(=O)N2CCC(C(=O)Nc3ccc(C)cc3)CC2)cc1` the value was -67.6% (active); for `COc1cc(/C=N/NC(=O)c2cc(C)n(-c3ccc(F)cc3)c2C)cc(OC)c1O`, -10.7% (inactive).
On to `C#CCOc1ccc(/C=C2/C(=O)NN(c3ccccc3)C2=O)cc1OC`, for which the max response was -22.1% (inactive).
For `C[C@@H]1C[C@@H]2O[C@H]2/C=C\C=C\C(=O)Cc2c(Cl)c(O)cc(O)c2C(=O)O1` the value was -50.5% (active); for `COCc1cccc(-c2csc(C(O)c3ccc(F)cc3)n2)c1` (configuration not stated), 0.323% (inactive).

(Values after PubChem BioAssay AID652105 (National Center for Advancing Translational Sciences (NCATS), 2013).)
